Results on 6 compounds are retold here after paper PMC11062922 (Nature Chemical Biology, 2023).

Holding throughout (design): species or system human, MV4-11 + K-562 + COLO205 + SK-N-BE2 + OVCAR-8
The test system of one assay is CDK7. Particulars: read-out: apparent Kd; compound concentrations:100 nM and 1000 nM (sheet 'Samples'); n = 1.
The next assay deals with ERCC2. Particulars: read-out: apparent Kd; compound concentrations:100 nM and 1000 nM (sheet 'Samples'); n = 1.
The next assay concerns MAPK10. Particulars: read-out: apparent Kd; compound concentrations:100 nM and 1000 nM (sheet 'Samples'); n = 1.
A further assay relates to MAPK14. Particulars: read-out: apparent Kd; compound concentrations: 100 nM and 1000 nM (sheet 'Samples'), CATDS: 0.27428845343206798; n = 1.
The subject of another assay is MAPK9. Particulars: read-out: apparent Kd; compound concentrations:100 nM and 1000 nM (sheet 'Samples'); n = 1.
A further assay has as its system MAPKAPK2. Particulars: read-out: apparent Kd; compound concentrations:100 nM and 1000 nM (sheet 'Samples'); n = 1.
The test system of another assay is NLK. Particulars: read-out: apparent Kd; compound concentrations:100 nM and 1000 nM (sheet 'Samples'); n = 1.
The next assay deals with PIP4K2C. The settings on record: read-out: apparent Kd; compound concentrations:100 nM and 1000 nM (sheet 'Samples'); n = 1.
The subject of the next assay is PRKAA2. Particulars: read-out: apparent Kd; compound concentrations:100 nM and 1000 nM (sheet 'Samples'); n = 1.
The next assay concerns TNK2. Particulars: read-out: apparent Kd; compound concentrations:100 nM and 1000 nM (sheet 'Samples'); n = 1.
The next assay has as its system GSK3A. Particulars: read-out: apparent Kd; compound concentrations:100 nM and 1000 nM (sheet 'Samples'); n = 1.
A further assay relates to GSK3B. Particulars: read-out: apparent Kd; compound concentrations:100 nM and 1000 nM (sheet 'Samples'); n = 1.
The next assay concerns PAK6. Particulars: read-out: apparent Kd; compound concentrations:100 nM and 1000 nM (sheet 'Samples'); n = 1.
In another assay the test system is PKN1. The settings on record: read-out: apparent Kd; compound concentrations:100 nM and 1000 nM (sheet 'Samples'); n = 1.
Another assay deals with PRKCA. Particulars: read-out: apparent Kd; compound concentrations: 100 nM and 1000 nM (sheet 'Samples'), CATDS: 0.33942301458254898; n = 1.
A further assay has as its system PRKCB. Particulars: read-out: apparent Kd; compound concentrations:100 nM and 1000 nM (sheet 'Samples'); n = 1.
For the next assay, the system named is PRKCD. The settings on record: read-out: apparent Kd; compound concentrations:100 nM and 1000 nM (sheet 'Samples'); n = 1.
In another assay the test system is PRKCQ. Particulars: read-out: apparent Kd; compound concentrations:100 nM and 1000 nM (sheet 'Samples'); n = 1.
The subject of a further assay is RPS6KA6. The settings on record: read-out: apparent Kd; compound concentrations:100 nM and 1000 nM (sheet 'Samples'); n = 1.
Another assay relates to CDK6. Particulars: read-out: apparent Kd, n = 1.
The next assay has as its system EGFR. Particulars: read-out: apparent Kd; compound concentrations: 100 nM and 1000 nM (sheet 'Samples'), CATDS: 0.84328926118449798; n = 1.
A further assay relates to CLK1. Particulars: read-out: apparent Kd; compound concentrations:100 nM and 1000 nM (sheet 'Samples'); n = 1.
The next assay relates to CLK4. Particulars: read-out: apparent Kd; compound concentrations:100 nM and 1000 nM (sheet 'Samples'); n = 1.
For another assay, the system named is CSNK1A1. The settings on record: read-out: apparent Kd; compound concentrations:100 nM and 1000 nM (sheet 'Samples'); n = 1.
In another assay the test system is DYRK1A. Particulars: read-out: apparent Kd; compound concentrations:100 nM and 1000 nM (sheet 'Samples'); n = 1.
The test system of another assay is MAP3K5. Particulars: read-out: apparent Kd; compound concentrations:100 nM and 1000 nM (sheet 'Samples'); n = 1.
The test system of the next assay is MAP3K6. The settings on record: read-out: apparent Kd; compound concentrations:100 nM and 1000 nM (sheet 'Samples'); n = 1.
The test system of another assay is NUAK1. Particulars: read-out: apparent Kd; compound concentrations:100 nM and 1000 nM (sheet 'Samples'); n = 1.
The next assay concerns NUAK2. The settings on record: read-out: apparent Kd; compound concentrations:100 nM and 1000 nM (sheet 'Samples'); n = 1.
The next assay has as its system PDGFRB. Particulars: read-out: apparent Kd; compound concentrations:100 nM and 1000 nM (sheet 'Samples'); n = 1.
A further assay has as its system PI4KB. The settings on record: read-out: apparent Kd; compound concentrations:100 nM and 1000 nM (sheet 'Samples'); n = 1.
A further assay has as its system PKN2. The settings on record: read-out: apparent Kd; compound concentrations:100 nM and 1000 nM (sheet 'Samples'); n = 1.
In another assay the test system is PRKD2. The settings on record: read-out: apparent Kd; compound concentrations:100 nM and 1000 nM (sheet 'Samples'); n = 1.
The subject of another assay is PRKD3. The settings on record: read-out: apparent Kd; compound concentrations:100 nM and 1000 nM (sheet 'Samples'); n = 1.
For a further assay, the system named is RPS6KA1. Particulars: read-out: apparent Kd; compound concentrations:100 nM and 1000 nM (sheet 'Samples'); n = 1.
In a further assay the test system is RPS6KB1. The settings on record: read-out: apparent Kd; compound concentrations:100 nM and 1000 nM (sheet 'Samples'); n = 1.
The next assay concerns PIM2. The settings on record: read-out: apparent Kd; compound concentrations: 100 nM and 1000 nM (sheet 'Samples'), CATDS: 0.49047797816886901; n = 1.

Like-named read-outs stand apart in the source and are kept apart here.

Consider `Cl.Cn1c(=O)c(Oc2ccccc2)cc2cnc(NC3CCOCC3)nc21` [RO3304757-001], for which the potency estimated from few doses in the assay on CDK7 was 1310 nM; in the assay with ERCC2, 1500 nM; with MAPK10, 984 nM; with MAPK14 it was 68.9 nM; with MAPK9, 349 nM; with MAPKAPK2, 64.7 nM. In addition, the potency estimated from few doses was 148 nM in the assay with NLK, 896 nM with PIP4K2C, 1770 nM in the assay on PRKAA2 and 1160 nM in the assay with TNK2.

Take `CN(C)C[C@H]1CCn2c(c(C3=C(c4cn(C)c5ccccc45)C(=O)NC3=O)c3ccccc32)C1` [RO0320432-000]: the potency estimated from few doses is 1010 nM in the assay on CDK7; 821 nM with ERCC2; 530 nM in the assay on GSK3A; 299 nM with GSK3B; 1540 nM in the assay with PAK6; 1400 nM in the assay with PKN1. Further, the potency estimated from few doses was 18.6 nM with PRKCA; 66.4 nM in the assay on PRKCB; 27.1 nM with PRKCD; 122 nM with PRKCQ; 311 nM with RPS6KA6.

As to `CNC(=O)c1cccc(C#Cc2cncnc2Nc2ccc(OCc3cccc(F)c3)c(Cl)c2)c1` [GW772405X], the potency estimated from few doses in the assay with CDK6 (compound concentrations: 100 nM and 1000 nM (sheet 'Samples'), CATDS: 0.35534490355550902) is 1780 nM; in the assay with EGFR, 182 nM.

`C[C@@H]1CCNC(=O)c2cc3ccc(C(=O)Nc4nc5ccccc5n4CCCN(C)C)cc3n21` [BI00645435]: the potency estimated from few doses was 941 nM in the assay on CLK1; 931 nM with CLK4; 1000 nM with CSNK1A1; 2100 nM in the assay with DYRK1A; 2300 nM with MAP3K5; 1700 nM in the assay on MAP3K6. Further, the potency estimated from few doses was 110 nM in the assay on NUAK1; 383 nM in the assay with NUAK2; 1670 nM with PDGFRB; 581 nM in the assay on PI4KB; 1760 nM with PKN2; 731 nM in the assay on PRKD2. Further, the potency estimated from few doses in the assay with PRKD3 was 1480 nM; with RPS6KA1 it was 529 nM; with RPS6KA6, 5.39 nM; in the assay on RPS6KB1, 106 nM.

`COc1cc(C)c(N(C)C(=O)CN(C)C)cc1Nc1nc(Nc2cccc(F)c2C(N)=O)c2cc[nH]c2n1` [GSK2219385_KCGS]: the potency estimated from few doses in the assay with CDK6 (compound concentrations:100 nM and 1000 nM (sheet 'Samples')) was 1850 nM.

Take `O=C(Nc1n[nH]c2cc(-c3ccccc3F)ccc12)C1CC1` [SB-733371]: the potency estimated from few doses in the assay on CDK6 (compound concentrations: 100 nM and 1000 nM (sheet 'Samples'), CATDS: 0.50989905801732505) was 1670 nM; in the assay with PIM2, 1800 nM.
